Results filed as inconclusive are left out. A number with no mark means an inactive call. The call rests on the fitted dose curve; in most records, active means well fitted curve in either direction with a large enough effect (not every such curve was filed as active); inconclusive means small, poorly fitted or top-dose-only effect, or another doubt; inactive means flat fitted curve, though single readings scatter.
Assay: NFAT Signaling Pathway (AID 444);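 further: carbachol stimulus at about its EC50 of 1 µM final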
Settings: Jurkat NFAT-bla M1, carbachol, beta-lactamase ratio, 5 h; series mostly up to 17.2 µM; activity change, negative = inhibition: at the top concentration
Summary of the method: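 Read-out: CCF4 FRET ratio (460 nm/530 nm) after 1 h RT dye loading, used for %activity and AC50 from titration series. Cells: Jurkat NFAT-β-lactamase/M1 line, treated with compound plus 1 uM carbachol for 5 h, 37 °C.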
On the % scale 0 is the no-effect control and ±100 the full control effect.

Point of comparison: CN(C)c1ccccc1CN1CCCN(Cc2ccccc2N(C)C)C1c1ccncc1, “activity change, negative = inhibition” value -14.1% [at 7.69 µM]. Against it:
- O=S(=O)(O)c1ccc2cc(N=Nc3cc(S(=O)(=O)O)c4cccnc4c3O)ccc2c1 — higher, 5.63% [at 7.69 µM]
- NC(=O)c1nnn(Cc2cc(Cl)c(C(=O)c3ccc(Cl)cc3)c(Cl)c2)c1N — lower, -20.4% [at 7.69 µM]

Point of comparison: NS(=O)(=O)c1cc(Cl)c(Cl)c(S(N)(=O)=O)c1, “activity change, negative = inhibition” value 0.462%. Against it:
- C=C1c2cccc(O)c2C(O)=C2C(=O)[C@@]3(O)C(O)=C(C(N)=O)C(=O)[C@@H](N(C)C)[C@@H]3[C@@H](O)[C@H]12 — lower, -7.3%
- NCC1CCC(C(=O)O)CC1 (stereo not drawn) — lower, -7.88%
- CN[C@H]1[C@@H](O[C@@H]2[C@H](O[C@@H]3[C@@H](O)[C@@H](O)[C@@H](N=C(N)N)[C@@H](O)[C@@H]3N=C(N)N)O[C@H](C)[C@@]2(O)C=O)O[C@@H](CO)[C@@H](O)[C@H]1O — lower, -12.9%
- Cc1cc2nc3c(=O)[nH]c(=O)nc-3n(CC(O)C(O)C(O)CO)c2cc1C (stereo not drawn) — lower, -13.6%
